Measurements reported in PubChem BioAssay (EPA / NIEHS).
Active and inactive are the calls of the source. Rule for the calls: active = hit-call score of the fitted dose curve at least 0.9, where 1 is the maximum; inactive = score below 0.9.

Legend:
Settings in all cases: mRNA level, 48 h; actives raise or lower the signal
CYP4A11 (gene 1579) = test: LTEA_HepaRG_CYP4A11: Life Technologies and Expression Analysis (LTEA) Assay for CYP4A11 using HepaRG (AID 2283486)
How it was run: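 Readout is CYP4A11 mRNA induction or suppression (qRT-PCR, ACTB/GAPDH/POLR2A normalization) in human HepaRG cells after 48 h chemical treatment, concentrations to 100 uM in 0.5% DMSO, fitted bidirectionally against vehicle.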

[1] = read-out: Cytochrome P450 3A4 (Homo sapiens) (UniProt P08684); test: LTEA_HepaRG_CYP3A4: Life Technologies and Expression Analysis (LTEA) Assay for CYP3A4 using HepaRG (AID 2283487)
How it was run: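 CYP3A4 transcript measured by TaqMan qRT-PCR and normalized to three housekeeping genes after 48 h chemical exposure of human HepaRG cells. Top concentration 100 uM, half-log steps, 0.5% DMSO vehicle; gain or loss fitted against DMSO baseline.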

[2] = read-out: DNA damage-inducible transcript 3 (DDIT3), DDIT3 (gene 1649); test: LTEA_HepaRG_DDIT3: Life Technologies and Expression Analysis (LTEA) Assay for DNA damage-inducible transcript 3 (DDIT3) using HepaRG (AID 2283488)
How it was run: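 DDIT3 transcript was quantified by qRT-PCR with ACTB/GAPDH/POLR2A normalization after 48 h chemical treatment of differentiated HepaRG cells in 0.5% DMSO. Dosing was eight-point, half-log, top 100 uM, duplicate wells. Curves fitted bidirectionally versus DMSO.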

[3] = read-out: Pro-epidermal growth factor (Homo sapiens) (UniProt P01133); test: LTEA_HepaRG_EGF: Life Technologies and Expression Analysis (LTEA) Assay for Epidermal growth factor (EGF) using HepaRG (AID 2283489)
How it was run: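 EGF expression changes in human HepaRG cells are scored by bidirectional fitting relative to 0.5% DMSO controls. Chemicals are tested at eight half-log concentrations up to 100 uM for 48 h in serum-free induction medium.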

[4] = read-out: Early growth response protein 1 (EGR1) transcription factor, EGR1 (gene 1958); test: LTEA_HepaRG_EGR1: Life Technologies and Expression Analysis (LTEA) Assay for Early growth response protein 1 (EGR1) transcription factor using HepaRG (AID 2283490)
How it was run: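 EGR1 expression change in human HepaRG after 48 h chemical exposure, assessed by housekeeping-normalized qRT-PCR; concentration-response up to 100 uM, fitted in both directions against DMSO controls.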

[5] = read-out: Ezrin (EZR), EZR (gene 7430); test: LTEA_HepaRG_EZR: Life Technologies and Expression Analysis (LTEA) Assay for Ezrin (EZR) using HepaRG (AID 2283491)
How it was run: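 HepaRG, 48 h chemical exposure, 8-pt half-log series from 100 uM, 0.5% DMSO vehicle, duplicates. Read-out: EZR mRNA by TaqMan qRT-PCR (Fluidigm array), housekeeping-normalized; bidirectional curve fit vs DMSO baseline.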

[6] = read-out: Cytochrome P450 3A7 (Homo sapiens) (UniProt P24462); test: LTEA_HepaRG_CYP3A7: Life Technologies and Expression Analysis (LTEA) Assay for CYP3A7 using HepaRG (AID 2283492)
How it was run: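 Cells were thawed, plated, cultured 48 h, then treated for a further 48 h with chemicals (eight-point half-log series from 100 uM, 0.5% DMSO). RNA was isolated and CYP3A7 expression quantified by qRT-PCR normalised to ACTB, GAPDH and POLR2A.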

CYP3A5 (gene 1577) = test: LTEA_HepaRG_CYP3A5: Life Technologies and Expression Analysis (LTEA) Assay for CYP3A5 using HepaRG (AID 2283493)
How it was run: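 mRNA levels were quantified by qRT-PCR on Fluidigm arrays and normalized to three housekeeping genes. Differentiated HepaRG cells received 48 h exposure (top 100 uM, half-log steps, 0.5% DMSO vehicle, duplicate); bidirectional fitting versus DMSO.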

[7] = read-out: Fatty Acid-Binding Protein 1 (FABP1), FABP1 (gene 2168); test: LTEA_HepaRG_FABP1: Life Technologies and Expression Analysis (LTEA) Assay for Fatty Acid-Binding Protein 1 (FABP1) using HepaRG (AID 2283494)
How it was run: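 Values reflect bidirectional concentration-response fitting of FABP1 mRNA change against 0.5% DMSO controls. Human HepaRG cultures received eight half-log doses (top 100 uM) for 48 h; expression quantified by TaqMan qRT-PCR with housekeeping-gene normalization.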

[8] = read-out: Cytochrome P450 4A22 (Homo sapiens) (UniProt Q5TCH4); test: LTEA_HepaRG_CYP4A22: Life Technologies and Expression Analysis (LTEA) Assay for Cytochrome P450 4A22 (CYP4A22) using HepaRG (AID 2283495)
How it was run: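 Cryopreserved HepaRG cells, plated and cultured 48 h, then switched to serum-free induction medium and treated 48 h (duplicates, up to 100 uM, half-log steps, 0.5% DMSO). Expression change of CYP4A22 was fitted bidirectionally against vehicle.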

[9] = read-out: Cytochrome P450 7A1 (Homo sapiens) (UniProt P22680); test: LTEA_HepaRG_CYP7A1: Life Technologies and Expression Analysis (LTEA) Assay for Cytochrome P450 7A1 (CYP7A1) using HepaRG (AID 2283496)
How it was run: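 HepaRG, 48 h exposure, 8-pt half-log series from 100 uM, 0.5% DMSO vehicle, duplicates. Readout: TaqMan qRT-PCR mRNA vs three housekeeping genes; bidirectional curve fit against DMSO baseline.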

[10] = read-out: Glutathione S-Transferase (GSTA2), GSTA2 (gene 2939); test: LTEA_HepaRG_GSTA2: Life Technologies and Expression Analysis (LTEA) Assay for Glutathione S-Transferase (GSTA2) using HepaRG (AID 2283497)
How it was run: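 Oxidative-stress marker GSTA2 is quantified by TaqMan qRT-PCR in HepaRG cultures treated 48 h across an eight-point range to 100 uM. Expression is normalized to endogenous controls and compared with 0.5% DMSO vehicle.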

[11] = read-out: Glutamate-cysteine ligase catalytic (GCLC), GCLC (gene 2729); test: LTEA_HepaRG_GCLC: Life Technologies and Expression Analysis (LTEA) Assay for Glutamate-cysteine ligase catalytic (GCLC) using HepaRG (AID 2283498)
How it was run: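 Oxidative-stress marker GCLC is measured as mRNA change in human HepaRG liver cells after 48 h chemical treatment in 0.5% DMSO, eight concentrations from 100 uM. Activity is fitted bidirectionally against vehicle.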

[12] = read-out: Glutamate-cysteine ligase regulatory (GCLM), GCLM (gene 2730); test: LTEA_HepaRG_GCLM: Life Technologies and Expression Analysis (LTEA) Assay for Glutamate-cysteine ligase regulatory (GCLM) using HepaRG (AID 2283500)
How it was run: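 GCLM expression quantified by qRT-PCR, normalized to three housekeeping genes, after 48 h chemical treatment of HepaRG cells in duplicate at 8 concentrations (top 100 uM, half-log steps, 0.5% DMSO). Changes fitted both directions against vehicle.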

[13] = read-out: Glutathione S-transferase M3 (GSTM3), GSTM3 (gene 2947); test: LTEA_HepaRG_GSTM3: Life Technologies and Expression Analysis (LTEA) Assay for Glutathione S-transferase M3 (GSTM3) using HepaRG (AID 2283501)
How it was run: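 Changes in GSTM3 expression, an oxidative-stress marker, were scored by bidirectional curve fitting against 0.5% DMSO vehicle. Human HepaRG cultures received chemicals for 48 h in duplicate, highest concentration 100 uM with half-log dilutions.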

[14] = read-out: Hypoxia-inducible factor 1-alpha (Homo sapiens) (UniProt Q16665); test: LTEA_HepaRG_HIF1A: Life Technologies and Expression Analysis (LTEA) Assay for Hypoxia-inducible factor 1 (HIF1A) Trancription factor using HepaRG (AID 2283503)
How it was run: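 HIF1A transcript level read by qRT-PCR (ACTB, GAPDH, POLR2A normalization) after 48 h chemical exposure of HepaRG cultures. Eight half-log concentrations, top 100 uM, 0.5% DMSO vehicle, duplicates; bidirectional curve fit against DMSO baseline.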

[15] = read-out: 3-Hydroxy-3-Methylglutaryl-CoA Synthase 2 (HMGCS2), HMGCS2 (gene 3158); test: LTEA_HepaRG_HMGCS2: Life Technologies and Expression Analysis (LTEA) Assay for 3-Hydroxy-3-Methylglutaryl-CoA Synthase 2 (HMGCS2) using HepaRG (AID 2283504)
How it was run: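 Expression of HMGCS2 in human HepaRG liver cells is measured by qRT-PCR 48 h after dosing (highest 100 uM, half-log series, 0.5% DMSO). Values come from bidirectional concentration-response fitting with DMSO as baseline.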

HGF (gene 3082) = test: LTEA_HepaRG_HGF: Life Technologies and Expression Analysis (LTEA) Assay for Hepatocyte Growth Facto (HGF) using HepaRG (AID 2283505)
How it was run: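 Gain or loss of HGF mRNA in human HepaRG liver cells after 48 h chemical exposure; eight concentrations up to 100 uM with 0.5% DMSO vehicle, quantified by TaqMan qRT-PCR.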

[16] = read-out: growth arrest and DNA damage 45 (GADD45G), GADD45G (gene 10912); test: LTEA_HepaRG_GADD45G: Life Technologies and Expression Analysis (LTEA) Assay for growth arrest and DNA damage 45 (GADD45G) using HepaRG (AID 2283499)
How it was run: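 Human hepatic HepaRG line treated 48 h with chemicals (eight concentrations, half-log steps from 100 uM); transcript induction or repression of GADD45G scored by qRT-PCR versus DMSO vehicle.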

[17] = read-out: Heat shock 70 kDa protein 1 (HSPA1A), gene 3303; test: LTEA_HepaRG_HSPA1A: Life Technologies and Expression Analysis (LTEA) Assay for Heat shock 70 kDa protein 1 (HSPA1A) using HepaRG (AID 2283502)
How it was run: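 HSPA1A expression measured by qRT-PCR with ACTB/GAPDH/POLR2A normalization; curves fitted in both directions relative to DMSO vehicle. Exposure: 48 h in HepaRG cells, duplicate 8-point half-log series from 100 uM, 0.5% DMSO, serum-free induction medium.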

Measured: AC50

Sequence of Cytochrome P450 3A7 (Homo sapiens) (P24462 whole entry, looked up): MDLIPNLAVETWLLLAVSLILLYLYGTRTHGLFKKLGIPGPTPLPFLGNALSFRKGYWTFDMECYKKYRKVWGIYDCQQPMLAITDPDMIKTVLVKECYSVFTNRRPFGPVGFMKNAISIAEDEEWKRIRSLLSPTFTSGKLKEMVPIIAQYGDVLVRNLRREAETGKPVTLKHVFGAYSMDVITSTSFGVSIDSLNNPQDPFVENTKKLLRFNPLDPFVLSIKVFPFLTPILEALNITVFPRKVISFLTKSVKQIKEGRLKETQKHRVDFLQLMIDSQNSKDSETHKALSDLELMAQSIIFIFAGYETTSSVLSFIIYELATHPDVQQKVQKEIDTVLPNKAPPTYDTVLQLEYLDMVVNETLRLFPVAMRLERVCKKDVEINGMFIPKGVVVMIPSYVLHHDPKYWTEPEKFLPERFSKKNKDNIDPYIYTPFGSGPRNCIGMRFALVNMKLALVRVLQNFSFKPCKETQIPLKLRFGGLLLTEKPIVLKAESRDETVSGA
Sequence of Hypoxia-inducible factor 1-alpha (Homo sapiens) (Q16665 whole entry, looked up): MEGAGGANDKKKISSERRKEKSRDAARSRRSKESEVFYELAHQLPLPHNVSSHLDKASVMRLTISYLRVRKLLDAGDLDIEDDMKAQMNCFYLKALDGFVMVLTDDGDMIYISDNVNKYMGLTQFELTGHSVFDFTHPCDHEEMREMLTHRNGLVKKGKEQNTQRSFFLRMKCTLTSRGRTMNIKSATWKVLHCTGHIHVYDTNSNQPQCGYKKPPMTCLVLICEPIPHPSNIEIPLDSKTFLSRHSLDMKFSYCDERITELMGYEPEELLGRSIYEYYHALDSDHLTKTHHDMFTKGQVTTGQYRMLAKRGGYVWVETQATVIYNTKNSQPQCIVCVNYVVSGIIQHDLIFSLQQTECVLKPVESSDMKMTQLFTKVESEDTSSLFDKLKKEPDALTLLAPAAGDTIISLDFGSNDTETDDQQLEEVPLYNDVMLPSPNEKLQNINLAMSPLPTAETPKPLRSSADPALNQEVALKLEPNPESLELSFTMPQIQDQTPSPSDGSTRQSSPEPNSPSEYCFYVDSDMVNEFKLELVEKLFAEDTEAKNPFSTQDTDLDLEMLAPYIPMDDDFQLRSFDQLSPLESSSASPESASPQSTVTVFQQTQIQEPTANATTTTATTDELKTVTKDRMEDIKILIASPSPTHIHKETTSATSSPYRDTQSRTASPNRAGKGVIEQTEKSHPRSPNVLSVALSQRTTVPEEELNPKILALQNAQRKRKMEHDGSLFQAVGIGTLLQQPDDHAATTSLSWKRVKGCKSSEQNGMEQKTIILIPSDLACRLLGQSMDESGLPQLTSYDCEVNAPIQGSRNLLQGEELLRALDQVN
Sequence of Cytochrome P450 3A4 (Homo sapiens) (P08684 whole entry, looked up): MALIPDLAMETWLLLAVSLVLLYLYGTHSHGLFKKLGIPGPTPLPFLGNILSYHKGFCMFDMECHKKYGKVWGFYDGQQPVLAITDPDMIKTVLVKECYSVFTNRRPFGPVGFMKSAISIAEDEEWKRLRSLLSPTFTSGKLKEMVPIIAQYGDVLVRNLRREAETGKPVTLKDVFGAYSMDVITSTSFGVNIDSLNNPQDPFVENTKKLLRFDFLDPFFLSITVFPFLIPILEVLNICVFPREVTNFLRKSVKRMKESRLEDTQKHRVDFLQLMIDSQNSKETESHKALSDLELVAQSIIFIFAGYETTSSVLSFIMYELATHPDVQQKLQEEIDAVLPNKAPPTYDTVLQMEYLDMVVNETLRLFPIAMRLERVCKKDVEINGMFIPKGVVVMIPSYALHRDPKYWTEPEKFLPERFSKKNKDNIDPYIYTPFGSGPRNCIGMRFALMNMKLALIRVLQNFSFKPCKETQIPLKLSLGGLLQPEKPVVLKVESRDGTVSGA

CC(=O)O
not listed: [16] | [17]
inactive: all other assays above

CO[C@@H]1COCC[C@@H]1N[C@@H]1CC[C@@](C(=O)N2CCc3ncc(C(F)(F)F)cc3C2)(C(C)C)C1
not listed: [7] | [17]
inactive: all other assays above

CC(=O)S[C@H](C(=O)N[C@H]1Cc2ccccc2[C@H]2CCC[C@@H](C(=O)O)N2C1=O)C(C)C
not listed: [7] | [16]
inactive: all other assays above

O=C1O[C@H]([C@H](O)CO)C(O)=C1O
not listed: [7] | [16]
inactive: all other assays above

CCCCCCC(C=O)=Cc1ccccc1
not listed: [7] | [16] | [17]
inactive: all other assays above

CC(N)=O
not listed: [7] | [14] | HGF (gene 3082) | [16]
inactive: all other assays above

Nc1nc(Cl)nc2c1ncn2[C@H]1C[C@H](O)[C@@H](CO)O1
active: CYP4A11 (gene 1579) 1.41 µM | [4] 0.272 µM | CYP3A5 (gene 1577) 0.481 µM | [8] 5.92 µM | [9] 1.2 µM | [10] 1.76 µM | [11] 1.24 µM | [16] 5.75 µM | [15] 1.49 µM
inactive: [2] | [3] | [5] | [12] | [13]

CC(=O)[C@@]1(O)CC[C@H]2[C@@H]3CCC4=CC(=O)CC[C@]4(C)[C@H]3CC[C@@]21C
inactive: [2] | [3] | [4] | [5] | [10] | [11] | [12] | [13] | [15] | HGF (gene 3082)
